“And” between values parts separate entries of the source, which are not always exact repeats. Equal values may be shown once. The source holds several records for some structures; these can differ, active in one and inactive in another. The source made the active and inactive calls.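 Rule for the calls, unless noted: active = thallium flux through the channel raised or lowered by more than 3 SD from vehicle-only wells, actives on both sides; inactive = the rest.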

Test [1] can be described thus: stimulators of nuclear beta-catenin in C2C12, primary screen, imaging, WNT3A-conditioned medium, mouse C2C12, NPC library (AID 1117326; in the data active = nuclear beta-catenin stimulation mostly above about 4.2%, no sharp cut-off; inactive = mostly below about 10%). Particulars: stronger effect = higher value.
The nature of test [2]: stimulators of insulin release from INS-1E, primary screen, cell-based, 5 mM glucose, NPC library (AID 1117329;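 active = compound raises insulin release from rat beta cells at 5 mM glucose, no numeric limit stated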). Particulars: rat INS-1E insulin secretion, at 10 µM, stronger effect = higher value.
Test [3] can be described thus: growth inhibition of GSK3B-pretreated HCT116 cells – cell-based, CellTiter-Glo, 0.2 to 20 µM (AID 1117336;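 active = compounds lowering colon cancer cell viability after pretreatment blocking the GSK3B kinase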). Particulars: HCT116 viability after GSK3B inhibitor, at 20 µM, stronger effect = higher value.
Test [4] can be described thus: inhibition of endothelial tube formation, primary screen, imaging, VEGF stimulated, CD31 staining, tube area, NPC library (AID 1117340;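 active = compound that reduces growth-factor-driven endothelial tube area in a mixed cell culture, no cutoff stated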). Particulars: VEGF-stimulated ADSC/ECFC co-culture, at 10 µM, stronger effect = higher value.
The nature of test [5]: glucagon-like peptide 1 release enhancers, primary assay, NCI-H716 cell line, NPC library (AID 1117341;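 active = compound raises GLP1 secretion from the human gut endocrine cells, with no numeric limit stated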). Particulars: NCI-H716 cells, at 10 µM, stronger effect = higher value.
A short description of test [6]: HCT116 colon cancer cell growth inhibition, primary screen, CellTiter-Glo luminescence, NPC library (AID 1117342;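 active = compounds that lower survival of HCT116 colon cancer cells in the luminescence readout, no numeric limit stated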). To be noted: at 20 µM (top of the series).
Test [7] can be described thus: CellTiter-Glo luminescent readout of SW480 viability loss, NPC library primary (AID 1117343;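 active = compounds that lower viability of the colon cancer cells in the luminescence readout, with no numeric limit stated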). To be noted: CellTiter-Glo luminescence; at 20 µM (top of the series).
Test [8] is described as follows: decreased DLD-1 cellular survival, CellTiter-Glo luminescent readout, NPC compound collection, primary HTS (AID 1117346;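 active = compounds that lower survival of DLD-1 colon cancer cells in the luminescence readout, no cutoff given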). To be noted: DLD-1 viability, CellTiter-Glo luminescence; at 20 µM (top of the series).
Test [9] addresses 6-phosphogluconate dehydrogenase, decarboxylating (Homo sapiens) (UniProt P52209). The experiment in a line: 6PGD enzyme inhibitors, primary screen, biochemical, human, recombinant enzyme, NADPH absorbance (AID 1159550;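 active = at least 20% inhibition of 6-phosphogluconate dehydrogenase activity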). Particulars: recombinant 6PGD, NADPH absorbance 341 nm; at 10 µM; stronger effect = higher value.
The nature of test [10]: differential killing of epithelial or mesenchymal cells, primary screen, imaging, PC-3E GFP, TEM4-18 mCherry, co-culture (AID 1345086;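 active = compounds killing one labelled cell type while sparing the other, by normalised counts and ratio limits, not self-fluorescent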;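 for all read-outs here: cells exposed to compound for 72 h before imaging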;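 for red/green cell ratio (normalised): normalised mesenchymal count divided by normalised epithelial count so high means epithelial killing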). Particulars: imaging cell counts, at 1 µM; for red/green cell ratio (normalised): actives lie on both sides, counts scaled to control wells, 1 = unselective.
The nature of test [11]: sensitizers of A549 cells to miR-34 induction, primary screen, imaging, A549 dox-inducible miR-34, nuclei and caspase counts (AID 1347080;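 active = compounds whose cell count with miR-34 switched on is under 0.7 times the count with it off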). Particulars: A549 miR-34 inducible, Hoechst nuclei count, 48 h.
Test [12] in a line: survival rescue of mitochondrial mutant cells in low glucose, primary screen, MELAS cybrids, Rieske KO mouse fibroblasts, CellTiter-Glo (AID 1508586;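 active = mean z-score across replicates of 1.96 or higher in either the MELAS or the Rieske mutant cell line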;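 note: z relative to plate mean and SD of compound and empty wells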).
In test [13] the target is NAD(+) hydrolase SARM1 (Homo sapiens) (UniProt Q6SZW1). The experiment in a line: SARM1 TIR NADase inhibitors, cell lysate, NAD-Glo luminescence (AID 1508614;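 active = compound whose remaining NAD level is above about 45 nM, limit read from the data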;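 note: higher remaining NAD means stronger inhibition of SARM1 NADase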). Particulars: SAM-TIR HEK293T lysate NADase, at 1 µM, stronger effect = higher value.
Chain of NAD(+) hydrolase SARM1 (Homo sapiens) (Q6SZW1 whole entry, looked up, the tested form may be a part): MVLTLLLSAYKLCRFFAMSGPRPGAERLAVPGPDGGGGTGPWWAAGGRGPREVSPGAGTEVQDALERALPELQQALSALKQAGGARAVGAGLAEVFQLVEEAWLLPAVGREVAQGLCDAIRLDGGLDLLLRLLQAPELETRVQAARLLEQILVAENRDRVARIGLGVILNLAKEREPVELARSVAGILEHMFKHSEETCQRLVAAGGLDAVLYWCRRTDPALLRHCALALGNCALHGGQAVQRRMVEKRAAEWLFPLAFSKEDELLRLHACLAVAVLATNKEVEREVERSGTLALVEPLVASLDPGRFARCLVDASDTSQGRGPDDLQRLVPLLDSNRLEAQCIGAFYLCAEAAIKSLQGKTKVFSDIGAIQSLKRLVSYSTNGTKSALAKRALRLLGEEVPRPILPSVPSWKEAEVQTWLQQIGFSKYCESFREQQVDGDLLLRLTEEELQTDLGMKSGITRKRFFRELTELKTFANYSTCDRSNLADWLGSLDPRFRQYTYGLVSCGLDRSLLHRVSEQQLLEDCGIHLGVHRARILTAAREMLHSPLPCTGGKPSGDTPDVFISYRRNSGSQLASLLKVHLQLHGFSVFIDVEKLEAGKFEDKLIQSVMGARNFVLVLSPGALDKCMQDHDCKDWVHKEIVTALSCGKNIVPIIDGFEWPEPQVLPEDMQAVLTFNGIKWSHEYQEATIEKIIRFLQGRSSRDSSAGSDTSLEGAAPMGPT
Test [14] deals with Mitogen-activated protein kinase 7 (Homo sapiens) (UniProt Q13164). In words: ERK5 transactivation activators in reporter cells, primary screen, cell-based, HTS (AID 1508626;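 active = luciferase signal above three times the same-plate solvent-only control wells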;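 note: luciferase driven by Gal4-ERK5 fusion binding five Gal4 sites before minimal TATA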). To be noted: HeLa Gal4-ERK5 transactivation, 18 h, at 5 µM, stronger effect = higher value.
Chain of Mitogen-activated protein kinase 7 (Homo sapiens) (Q13164 whole entry, looked up, the tested form may be a part): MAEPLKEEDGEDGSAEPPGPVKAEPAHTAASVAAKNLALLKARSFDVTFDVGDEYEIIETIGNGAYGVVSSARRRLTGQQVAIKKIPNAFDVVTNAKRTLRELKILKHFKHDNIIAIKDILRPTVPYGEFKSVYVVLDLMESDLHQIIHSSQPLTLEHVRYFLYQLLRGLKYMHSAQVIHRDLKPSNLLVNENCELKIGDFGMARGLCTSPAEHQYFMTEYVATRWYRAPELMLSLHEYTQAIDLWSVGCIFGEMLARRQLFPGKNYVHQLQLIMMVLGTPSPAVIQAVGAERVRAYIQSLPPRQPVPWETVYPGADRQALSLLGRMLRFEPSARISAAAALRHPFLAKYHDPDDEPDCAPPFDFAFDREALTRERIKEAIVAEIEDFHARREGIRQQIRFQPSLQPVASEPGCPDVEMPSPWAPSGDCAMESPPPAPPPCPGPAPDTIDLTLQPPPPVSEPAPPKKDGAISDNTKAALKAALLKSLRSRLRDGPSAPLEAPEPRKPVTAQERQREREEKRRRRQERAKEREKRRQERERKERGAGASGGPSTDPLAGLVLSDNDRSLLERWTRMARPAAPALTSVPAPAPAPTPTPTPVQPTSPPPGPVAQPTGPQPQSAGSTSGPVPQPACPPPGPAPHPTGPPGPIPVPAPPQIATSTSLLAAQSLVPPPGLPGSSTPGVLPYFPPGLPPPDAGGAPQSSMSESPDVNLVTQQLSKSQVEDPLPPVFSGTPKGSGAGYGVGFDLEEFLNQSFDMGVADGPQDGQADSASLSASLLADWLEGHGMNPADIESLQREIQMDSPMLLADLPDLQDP
Test [15] has as its system F380Y. In words: modulators of BK channel variants, profiling panel, selectivity assay, cell-based, U2OS BacMam, thallium flux, beta subunits (AID 1259406).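 Note: initial slope of Thallos dye fluorescence rise after thallium is added; log ratio against the mean of 0.3% DMSO vehicle wells on the same plate.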 To be noted: at 30 µM.
For test [16], the system named is F380Y/beta2Delta. Described as above. To be noted: at 30 µM.
Test [17] concerns the target Calcium-activated potassium channel subunit alpha-1 (Homo sapiens) + Leucine-rich repeat-containing protein 26 (Homo sapiens) (UniProt Q12791+Q2I0M4). The test is described as above. Particulars: F380Y/Slo1WT/gamma1, at 30 µM.
The test system of test [18] is R275C. The description is as above. To be noted: at 30 µM.
For test [19], the system named is R275C/beta1. Described as above. To be noted: at 30 µM.
Test [20] deals with R275C/beta2Delta. The test is described as above. To be noted: at 30 µM.
[21] abbreviates: measured here: epithelial PC-3E GFP cell survival.
Setting [22] is: measured here: mesenchymal TEM4-18 mCherry cell survival.
[23] abbreviates: MELAS cybrid survival, CellTiter-Glo 48 h, stronger effect = higher value.
Setting [24] is: Rieske KO mouse fibroblast survival, CellTiter-Glo 72 h.

Chain of 6-phosphogluconate dehydrogenase, decarboxylating (Homo sapiens) (P52209 whole entry, looked up): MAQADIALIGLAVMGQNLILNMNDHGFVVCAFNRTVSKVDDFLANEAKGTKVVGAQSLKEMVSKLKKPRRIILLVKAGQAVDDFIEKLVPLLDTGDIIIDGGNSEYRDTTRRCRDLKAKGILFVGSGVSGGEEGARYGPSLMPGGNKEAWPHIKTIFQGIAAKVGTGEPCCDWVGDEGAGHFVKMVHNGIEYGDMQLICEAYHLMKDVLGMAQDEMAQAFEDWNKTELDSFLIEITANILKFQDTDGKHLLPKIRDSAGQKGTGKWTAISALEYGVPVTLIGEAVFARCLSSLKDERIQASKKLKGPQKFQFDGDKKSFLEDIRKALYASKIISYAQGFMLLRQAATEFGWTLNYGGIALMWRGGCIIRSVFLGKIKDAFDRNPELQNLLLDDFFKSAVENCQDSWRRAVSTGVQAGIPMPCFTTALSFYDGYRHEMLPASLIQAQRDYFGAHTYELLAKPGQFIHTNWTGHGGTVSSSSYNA
Chain of Calcium-activated potassium channel subunit alpha-1 (Homo sapiens) + Leucine-rich repeat-containing protein 26 (Homo sapiens) (Q2I0M4 whole entry, looked up, one chain of several): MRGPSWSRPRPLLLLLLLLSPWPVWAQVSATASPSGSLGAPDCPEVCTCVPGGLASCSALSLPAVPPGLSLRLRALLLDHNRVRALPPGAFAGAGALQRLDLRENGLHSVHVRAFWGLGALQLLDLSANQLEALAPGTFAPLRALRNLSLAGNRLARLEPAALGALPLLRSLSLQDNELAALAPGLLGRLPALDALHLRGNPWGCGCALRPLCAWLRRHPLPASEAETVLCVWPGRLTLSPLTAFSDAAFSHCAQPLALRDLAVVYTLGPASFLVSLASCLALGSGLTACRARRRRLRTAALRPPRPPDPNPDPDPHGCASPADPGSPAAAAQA

Turning to `COc1ccc(OC)c(C(O)CNC(=O)CN)c1` (stereo unspecified), the nuclear beta-catenin stimulation is 3.8% (inactive) in [1] (at 10 µM) and 4.9% in [1] (stimulation, at 2 µM). In addition, the insulin secretion stimulation in [2] is 2.7% (inactive). In [3], the viability decrease was 17.9% (inactive). Also, the tube area decrease in [4] is -15.2% (inactive). Further, the GLP1 secretion stimulation in test [5] was 0.7% (inactive). The inhibition of viability in [6] is -0.9% (inactive). The viability decrease (inhibition) is -26.4% (inactive) in test [7] and 0.7% (inactive) in test [8]. In addition, in test [9], the inhibition was -19.4% (inactive). In addition, the red/green cell ratio (normalised) in test [10] was 1.18 (inactive). Moreover, the results for the normalised cell number in test [10] (setting [21]) and in test [10] (setting [22]) were 1.01 and 1.2, respectively. Moreover, the fold change is 0.924 (inactive) and 0.912 (inactive) and 0.855 (inactive) in [11] (stronger effect = lower value, cell number ratio, induced over uninduced); 2.18 and 0.75 and 3.91 in test [11] (measured here: relative caspase fold change +Dox/-Dox). The cell count is 9350 and 8590 and 11100 in test [11] (measured here: total cells with miR-34 induction, stronger effect = lower value); 10100 and 9420 and 12900 in test [11] (measured here: total cells without miR-34 induction). The z-score in [12] (setting [23]) is 0.0363 (inactive); in test [12] (setting [24]) it was -0.177. The remaining NAD in [13] was 10 nM (inactive). Besides, the luciferase signal in test [14] was 124 AU (inactive). Besides, the log fold change Tl+ flux was -0.028 (inactive) in test [15]; -0.0267 (inactive) in test [16]; 0.0303 (inactive) in test [17]; -0.0312 (inactive) in test [18]; -0.0304 (inactive) in test [19]; -0.0183 (inactive) in [20].

In the case of `c1ccc2[nH]c(-c3cscn3)nc2c1`, the nuclear beta-catenin stimulation in [1] (at 10 µM) is 1.5% (inactive); in [1] (stimulation, at 2 µM), 1.4%. Besides, in [2], the insulin secretion stimulation is -1.2% (inactive). In test [3], the viability decrease was -3.75% (inactive). The tube area decrease in [4] was 13.1% (inactive). In [5], the GLP1 secretion stimulation was 4.2% (inactive). In test [6], the inhibition of viability was 5.1% (inactive). Besides, the viability decrease (inhibition) is -9.9% (inactive) in test [7] and -17.1% (inactive) in test [8]. Besides, in test [9], the inhibition is 2.18% (inactive). Further, the red/green cell ratio (normalised) in test [10] is 1.18 (inactive). Moreover, the normalised cell number in test [10] (setting [21]) is 0.98; in [10] (setting [22]), 1.16. The z-score in [12] (setting [23]) was -0.164 (inactive) and 2.01 (active); in [12] (setting [24]), 0.655 and 0.153. In test [13], the remaining NAD was 10 nM (inactive). For the same compound, in test [14], the luciferase signal was 12 AU (inactive). For the same compound, the log fold change Tl+ flux in test [15] was -0.0155 (inactive); in test [16], -0.00898 (inactive); in [17] it was 0.048 (inactive); in [18], 0.0284 (inactive); in test [19], -0.0377 (inactive); in test [20], -0.0148 (inactive).

On to `COc1ccccc1OCC(O)COC(N)=O` (stereo unspecified), for which the nuclear beta-catenin stimulation in test [1] (at 10 µM) is -2.7% (inactive); in test [1] (stimulation, at 2 µM), -1.9%. In [2], the insulin secretion stimulation was -1.2% (inactive). In [3], the viability decrease was -1% (inactive). Further, the tube area decrease in [4] was 8.8% (inactive). Besides, the GLP1 secretion stimulation in test [5] is -4% (inactive). In addition, the inhibition of viability in test [6] is -3.97% (inactive). The viability decrease (inhibition) in [7] is 11.1% (inactive); in test [8] it was -10.7% (inactive). Further, the inhibition in test [9] was -17.6% (inactive). For the same compound, the red/green cell ratio (normalised) in test [10] was 0.97 (inactive). In addition, the normalised cell number in test [10] (setting [21]) came to 1.19; in test [10] (setting [22]) it was 1.16. For the same compound, the z-score in test [12] (setting [23]) was -0.379 (inactive) and 0.493 (inactive); in test [12] (setting [24]) it was -0.0724 and 0.212. Moreover, the remaining NAD in test [13] was 10 nM (inactive). In addition, the luciferase signal in [14] was 56 AU (inactive). Besides, the log fold change Tl+ flux is 0.00752 (inactive) in test [15]; -0.0478 (inactive) in test [16]; 0.0335 (inactive) in [17]; 0.00553 (inactive) in [18]; -0.013 (inactive) in test [19]; -0.018 (inactive) in [20].

In the case of `NC(=O)N1c2ccccc2CC(=O)c2ccccc21`, the nuclear beta-catenin stimulation in test [1] (at 10 µM) is 5.2% (inactive); in test [1] (stimulation, at 2 µM), 1.3%. Also, the insulin secretion stimulation in test [2] is -0.8% (inactive). In addition, the viability decrease in test [3] was -2.9% (inactive). Also, the tube area decrease in [4] was 0.9% (inactive). The GLP1 secretion stimulation in test [5] is 0% (inactive). The inhibition of viability in test [6] is 14.9% (inactive). Also, the viability decrease (inhibition) in test [7] was 5.4% (inactive); in test [8], 15.6% (inactive). Also, in test [9], the inhibition was 8.8% (inactive). The red/green cell ratio (normalised) in [10] was 1.05 (inactive). Also, the normalised cell number in [10] (setting [21]) was determined as 1.04; in test [10] (setting [22]) it was 1.09. Further, the z-score is -0.278 (inactive) and 0.355 (inactive) and 0.309 (inactive) in test [12] (setting [23]); -1.12 and 0.011 and -0.438 in [12] (setting [24]). Also, the remaining NAD in test [13] is 10 nM (inactive). Further, the luciferase signal in [14] is 56 AU (inactive). The log fold change Tl+ flux in test [15] was -0.0346 (inactive); in test [16] it was -0.0162 (inactive); in [17], 0.0743 (inactive); in test [18], -0.0757 (inactive); in test [19], 0.0898 (active); in test [20] it was 0.1 (active).
